A short description of assay [1]: qHTS assay to identify small molecule antagonists of the vitamin D receptor (VDR) signaling pathway - cell viability counter screen (AID 743225). Also: % is scaled to controls: 0 for no effect and ±100 for the full control effect; nearly all actives have a fitted effect of over 50% in size. In a few lines: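 Read-out: CellTiter-Glo luminescence measured 30 min after reagent addition at room temperature. Cells were VDR-bla HEK 293T exposed 16 h at 37C, 5% CO2, to compound with 3 nM final calcitriol agonist.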
For orientation: Quantitative high-throughput screening tests each substance at several concentrations.

Assay [2] can be described thus: qHTS assay to identify small molecule agonists of the NFkB signaling pathway - cell viability counter screen (AID 1159515; calls by dose curve; also: series mostly up to about 61 µM; % is scaled to controls: 0 for no effect and ±100 for the full control effect; nearly all actives have a fitted effect of over 55% in size). In a few lines:
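Read by CellTiter-Glo luminescence (30 min, room temperature) in the wells also used for the beta-lactamase FRET read. ME-180 NFkB-bla cells at 2,000 per well were plated overnight, then exposed to compound for 5 hr at 37 C.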

Assay [3] can be described thus: qHTS assay to identify small molecule agonists of the endoplasmic reticulum stress response signaling pathway (AID 1159516; active = well fitted activation curve with a large enough effect in the signal ratio in the repeat runs, not every such curve was filed as active; the % refers to the signal ratio; also: % is scaled to controls: 0 for no effect and ±100 for the full control effect). In a few lines:
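Ratiometric FRET readout (405 nm excitation; 460 and 530 nm emission) of a beta-lactamase gene driven by the ER stress response element, after 2 hr substrate loading. HeLa ESRE-bla cells were seeded overnight and treated with compounds for only 5 hr at 37 C.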

A short description of assay [4]: qHTS assay to identify small molecule antagonists of the retinoid-related orphan receptor gamma (ROR-gamma) signaling pathway - cell viability counter screen (AID 1159520). Also: % is scaled to controls: 0 for no effect and ±100 for the full control effect; nearly all actives have a fitted effect of over 50% in size. In a few lines: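 Tet-on ROR gamma CHO cells were given compounds for 2 hr, then doxycycline hyclate at 1 uM final, and incubated 16 hr at 37 C. Viability was measured as ATP content by CellTiter-Glo luminescence.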

Assay [5] addresses Nuclear receptor ROR-gamma (Homo sapiens) (UniProt P51449). The experiment in a line: qHTS assay to identify small molecule antagonists of the retinoid-related orphan receptor gamma (ROR-gamma) signaling pathway (AID 1159521;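 also: CHO cells with doxycycline inducible ROR-gamma driving an RORE luciferase reporter; top concentration of the series differs between compounds; % is scaled to controls: 0 for no effect and ±100 for the full control effect; nearly all actives have a fitted effect of over 50% in size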). In a few lines: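 CHO Tet-on RORγ, RORE-luc reporter. Cpd 2 h pre-incubation, then dox hyclate 1 uM final, 16 h, 37 C/5% CO2. ONE-Glo luminescence; decrease = antagonist.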

Assay [6] can be described thus: qHTS assay to identify small molecule agonists of the AP-1 signaling pathway (AID 1159526; calls by dose curve; also: % is scaled to controls: 0 for no effect and ±100 for the full control effect).
Assay [7] deals with Retinoic acid receptor RXR-alpha (Homo sapiens) (UniProt P19793). Put plainly: qHTS assay to identify small molecule agonists of the RXR signaling pathway (AID 1159527; calls by dose curve; also: nearly all actives have a fitted effect of over 35% in size; also: potency is read from the fitted curve at half-maximal effect; as to activation: % is scaled to controls: 0 for no effect and ±100 for the full control effect). In a few lines:
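Read-out: beta-lactamase FRET ratio (405 nm excitation, 460 and 530 nm emission) after 2 hr substrate loading at room temperature. Cells were RXR-alpha-UAS-bla HEK 293T treated with compounds for 16 hr in 2% charcoal-stripped FBS medium.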

Assay [8] is described as follows: qHTS assay to identify small molecule agonists of the RXR signaling pathway - cell viability counter screen (AID 1159529). Also: series mostly up to about 77 µM; % is scaled to controls: 0 for no effect and ±100 for the full control effect; nearly all actives have a fitted effect of over 50% in size. Summed up:
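HEK 293T RXRa-bla cells, 2% CS-FBS; 5 h settle; cpd 16 h 37 C, 5% CO2; CellTiter-Glo 30 min RT, luminescence. Tetraoctyl ammonium bromide as positive control.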

Assay [9] is described as follows: qHTS assay to identify small molecule agonists of the AP-1 signaling pathway - cell viability counter screen (AID 1159525; calls by dose curve; also: nearly all actives have a fitted effect of over 55% in size). In a few lines:
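Same-well cytotoxicity counter screen of the Tox21 10K library in ME-180 cells. The readout is ATP-dependent luminescence after 5 h compound treatment. Data are normalised to DMSO and tetra n-octyl ammonium bromide controls.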

Assay [10] in a line: qHTS assay to identify small molecule agonists of the endoplasmic reticulum stress response signaling pathway - cell viability counter screen (AID 1159517; calls by dose curve). Summed up:
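In parallel with the ESRE reporter read, cytotoxicity was scored by CellTiter-Glo luminescence (30 min, room temperature) on HeLa ESRE-bla cells dosed for 5 hr.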

Inconclusive results are not listed. Values without a mark were called inactive. Calls of active or inactive are those of the source. Unless noted, calls follow the shape of the dose curve; as a rule, active = well fitted curve in the direction sought with a large enough effect in the repeat runs; inconclusive = weak or mixed curves; inactive = no such curve, though single readings can be large; an effect the other way counts as inactive or inconclusive. Non-standard residues stand in square brackets, D forms with d. Residues, ends and D or L forms follow the SMILES beside them. *: point of attachment. Sta = CC(C)C[C@H](N)[C@@H](O)CC(=O)O; Isovaleryl = CC(C)CC(=O)*

The text below walks through data of PubChem BioAssay (Tox21).

Sequence of Retinoic acid receptor RXR-alpha (Homo sapiens) (P19793 whole entry, looked up): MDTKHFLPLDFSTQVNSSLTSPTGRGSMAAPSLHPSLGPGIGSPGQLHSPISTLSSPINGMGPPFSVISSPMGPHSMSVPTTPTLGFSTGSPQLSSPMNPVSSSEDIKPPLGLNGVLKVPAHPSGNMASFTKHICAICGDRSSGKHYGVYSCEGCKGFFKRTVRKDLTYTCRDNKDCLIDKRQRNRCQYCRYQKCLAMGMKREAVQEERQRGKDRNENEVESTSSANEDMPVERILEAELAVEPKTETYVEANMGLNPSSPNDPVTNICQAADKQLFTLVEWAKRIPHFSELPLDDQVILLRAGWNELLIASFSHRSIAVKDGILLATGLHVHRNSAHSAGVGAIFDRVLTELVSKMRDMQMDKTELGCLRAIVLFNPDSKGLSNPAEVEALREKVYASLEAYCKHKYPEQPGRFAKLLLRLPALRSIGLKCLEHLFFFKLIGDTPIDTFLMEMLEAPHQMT

As for `C[C@@H](CN1CC(=O)NC(=O)C1)N1CC(=O)NC(=O)C1`, the molecule was classed as inactive in assay [1], in assay [2], in assay [4] and in assay [5]. Besides, the Potency result in [3], in assay [6], in assay [7] and in assay [8] was “inactive” each time.
In the case of `C[C@@H]1NC(=O)[C@@H](N)CNC(=O)[C@H](C2CCNC(N)=N2)NC(=O)/C(=C/NC(N)=O)NC(=O)[C@H](CNC(=O)C[C@@H](N)CCCN)NC1=O` (stereo not given in full), the viability change, negative = cytotoxic was 3.48% [at 0.628 µM] in assay [1] and 0.985% [at 0.29 µM] in assay [9]. Further, the activity, negative = cytotoxic in [2] was 1.55% [at 0.628 µM]. For the same molecule, the activation is 0.164% [at 0.628 µM] in [3], -1.11% [at 0.29 µM] in assay [6] and 5.99% [at 0.29 µM] in [7]. Further, the activity, negative = cytotoxicity in assay [4] is 1.69% [at 0.349 µM]. In addition, in assay [5], the activity change, negative = inhibition is 9.3% [at 0.35 µM]. In addition, in assay [8], the activity change, negative = cytotoxicity is 9.35% [at 0.29 µM].
Regarding `O=Cc1ccccc1S(=O)(=O)O`, the result in [1], in assay [2], in [4], in [5] and in assay [9] was inactive. In addition, the Potency result in assay [3], in [6] and in assay [8] was “inactive” throughout. For the same molecule, the Potency in [7] is 9.77 µM (active).
Turning to `COc1ccc2cc(CCC(C)=O)ccc2c1`, the molecule was called inactive in assay [1], in [2], in [4], in assay [5] and in assay [9]. The Potency result in assay [3], in assay [6] and in assay [8] was “inactive” each time.
Take `CC(C)C(=O)Nc1cccc(C2CN3CCSC3=N2)c1` (stereo not given): the molecule was called inactive in [2], in assay [4], in [5] and in assay [9]. The Potency entry in [3] and in [6] was “inactive” throughout.
For the molecule `CC(=O)SC[C@@H](C)C(=O)N1CCC[C@H]1C(=O)N[C@@H](Cc1ccccc1)C(=O)O`, the result in assay [1], in assay [2], in assay [4], in assay [5] and in assay [9] was inactive. Moreover, the Potency entry in assay [3], in assay [6] and in assay [7] was “inactive” in each case.
With `CCOC(=O)CC(C(C)=O)C(C)=O`, the result in assay [1], in assay [2], in assay [4], in assay [5] and in assay [9] was inactive. For the same molecule, the Potency entry in [3] and in assay [6] was “inactive” throughout.
Regarding `CC(C)CC(=O)N[C@H](C(=O)N[C@H](C(=O)N[C@@H](CC(C)C)[C@@H](O)CC(=O)N[C@@H](C)C(=O)N[C@@H](CC(C)C)[C@@H](O)CC(=O)O)C(C)C)C(C)C` (Isovaleryl-VV[Sta]A[Sta]-OH), the call in assay [1], in assay [2], in [4], in assay [5] and in assay [9] was inactive. The Potency entry in assay [3], in assay [6] and in assay [8] was “inactive” in each case.
As to `N=C(N)S(=O)O`, the molecule was classed as inactive in assay [1], in assay [2], in assay [4], in assay [5] and in assay [9]. The Potency entry in assay [3], in assay [6], in [7] and in assay [8] was “inactive” each time.
On to `O=C(CCBr)N1CCN(C(=O)CCBr)CC1`, for which the molecule was classed as inactive in assay [1], in assay [2], in [4], in assay [5] and in assay [9]. For the same molecule, the Potency result in [3], in assay [6], in assay [7] and in [8] was “inactive” throughout.
For the molecule `COc1cc(OC)cc(OC)c1`, the call in [1], in assay [2], in assay [4], in assay [5] and in assay [9] was inactive. The Potency entry in assay [3], in [6], in assay [7] and in assay [8] was “inactive” in each case.
In the case of `CC(C)CC(O)Cc1ccccc1` (stereo not given), the molecule was called inactive in [2], in [4], in [5] and in assay [9]. Further, the Potency entry in assay [3], in assay [6] and in [8] was “inactive” in each case.
In the case of `COc1cc2nc(N3CCN(C(=O)C4CCCO4)CC3)nc(N)c2cc1OC` (stereo not given), the molecule was called inactive in assay [2], in assay [4], in [5] and in assay [9]. Besides, the Potency entry in [3], in assay [6], in [7] and in [8] was “inactive” throughout.
`CC(C)(C)c1ccc(C(=O)CCCCl)cc1`: the molecule was called inactive in assay [1], in assay [2], in assay [4], in assay [5] and in [9]. In addition, the Potency result in assay [3], in [6] and in assay [8] was “inactive” each time.
In the case of `CN1C(CCl)Nc2cc(Cl)c(S(N)(=O)=O)cc2S1(=O)=O` (stereo not given), the molecule was classed as inactive in assay [1], in assay [2], in assay [4], in assay [5] and in assay [9]. The Potency entry in assay [3], in [6], in assay [7] and in [8] was “inactive” each time.
`CC(C)(C)OC=O`: the outcome in [1], in assay [2], in assay [10], in assay [4] and in [5] was inactive. Besides, the Potency entry in assay [3], in assay [6] and in assay [8] was “inactive” in each case.
